Test results published in PubChem BioAssay (NCI).
Compounds without any hit were thinned out: in the full panel of roughly 79,000, 15% have a hit. Rule as the data show it: active = growth inhibition above about 70%; inactive = the rest.

Columns and labels:
[1] = NCI Yeast Anticancer Drug Screen. Data for the rad50 strain (AID 155);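 also: 0% = growth of vehicle-only cultures of the same strain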; details: S. cerevisiae rad50 strain growth inhibition; at 50.0 µM; stronger effect = higher value
In short: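 Growth of the mutant yeast was measured after compound exposure and referenced to vehicle-treated cultures.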

[2] = NCI Yeast Anticancer Drug Screen. Data for the mec2-1 strain (AID 157); details: S. cerevisiae mec2-1 strain, at 50.0 µM, stronger effect = higher value
In short: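 Cells of the genetically defined mec2-1 yeast strain are incubated with test compound. Inhibition of growth is calculated against vehicle-treated controls.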

[3] = NCI Yeast Anticancer Drug Screen. Data for the sgs1 mgt1 strain (AID 161);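 also: 0% = growth of cultures given vehicle only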; details: S. cerevisiae sgs1 mgt1 strain, at 50.0 µM, stronger effect = higher value
In short: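 Genetically altered yeast, compound exposure, growth inhibition relative to vehicle.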

[4] = NCI Yeast Anticancer Drug Screen. Data for the cln2 rad14 strain (AID 165);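 also: 0% = growth equal to vehicle treated cultures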; details: S. cerevisiae cln2 rad14 strain, at 50.0 µM, stronger effect = higher value
In short: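 The screen exposed genetically defined yeast (cln2 rad14) to test compounds and scored growth inhibition relative to vehicle-treated controls.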

[5] = NCI Yeast Anticancer Drug Screen. Data for the bub3 strain (AID 167); details: S. cerevisiae bub3 mutant strain, at 50.0 µM, stronger effect = higher value
In short: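 Whole-cell yeast assay. The mutant strain was incubated with compounds, and growth inhibition was determined by comparison with vehicle-treated cells.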

[6] = NCI Yeast Anticancer Drug Screen. Data for the mlh1 rad18 strain (AID 175); details: S. cerevisiae mlh1 rad18 strain growth inhibition; at 50.0 µM; stronger effect = higher value
In short: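 Compound-treated yeast growth, normalised to vehicle controls. Strain bears defined DNA repair mutations.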

Measured: growth inhibition

CC(=O)OCC1OC(N2C(=O)/C(=C/c3ccc4c(c3)OCO4)SC2=S)C(OC(C)=O)C(OC(C)=O)C1OC(C)=O (stereo not drawn)
inactive: [1] 1.5% | [2] -12.2% | [3] -20.9% | [4] 1.15% | [5] 0.15% | [6] 0.2%

Cc1ccc(/C(O)=C/C(=O)C(=O)NC23CC4CC(CC(C4)C2)C3)cc1
inactive: [1] 36.9% | [2] 15.3% | [3] 32.4% | [4] 24.9% | [5] 15.8% | [6] 23.4%

CCC(C)Nc1ncnc2c1cnn2C (stereo not drawn)
inactive: [1] -14.2% | [2] -27.9% | [3] -16.8% | [4] -32.5% | [5] -25.4% | [6] -10.9%

Cc1sc2ncnc(Cl)c2c1C
inactive: [1] 1.95% | [2] 13.2% | [3] -1.4% | [4] -23% | [5] 4.45% | [6] 4.05%

CC(C)CNC(=O)O
inactive: [1] 5.15% | [2] -7.1% | [3] -7.5% | [4] -6.15% | [5] -10.8% | [6] -4.75%

NCCCCCOCCCCCN
inactive: [1] 3.4% | [2] -0.25% | [3] -7% | [4] -8.1% | [5] 3.8% | [6] -1.65%

O=[N+]([O-])c1ccc(S(=O)(=O)SC(F)(F)F)cc1
inactive: [1] 14.7% | [2] 3.85% | [3] -1% | [4] -47.1% | [5] -3.25% | [6] 11.3%

C=C1CC[N+]2(CCCCCC)CCCC12 (stereo not drawn)
inactive: [1] 2.5% | [2] 27.4% | [3] 11.3% | [4] -1.4% | [5] 25.4% | [6] 21.6%

CCC(=O)OCC1OC(Oc2ccc(N=Nc3ccccc3)cc2)C(OC(=O)CC)C(OC(=O)CC)C1OC(=O)CC (stereo not drawn)
inactive: [1] 18.9% | [2] 3.4% | [3] 34% | [4] 1.35% | [5] 12.9% | [6] 28.2%

CCCCCCCC(=O)NNCc1ccccc1
inactive: [1] -16.1% | [2] 33.2% | [3] 15.6% | [4] 3.35% | [5] 15.9% | [6] 6.9%

Cc1cccc(N=Nc2c(-c3ccccc3)nn(C(N)=S)c2C)c1C
inactive: [1] -19.8% | [2] -30.4% | [3] -18.4% | [4] -221% | [5] -9.95% | [6] -7.75%

Cc1cc2ccccc2c[n+]1CC(O)CBr (stereo not drawn)
inactive: [1] -5.45% | [2] 7.05% | [3] 11.3% | [4] -36.8% | [5] -11.4% | [6] 5.9%

O=C(O)CC1SC2(C(=O)N(Cc3ccccc3)c3ccccc32)N(c2ccccc2)C1=O (stereo not drawn)
inactive: [1] 45.4% | [2] 29.8% | [3] 32.5% | [4] -8.55% | [5] 8.55% | [6] 53%

O=C(NCCCCCCNC(=O)OCCSCCn1cc(C(=O)NC(=O)OCc2ccccc2)c(=O)[nH]c1=O)OCCSCCn1cc(C(=O)NC(=O)OCc2ccccc2)c(=O)[nH]c1=O
inactive: [1] -21.3% | [2] -23.6% | [3] 2.6% | [4] 2.55% | [5] 15.1% | [6] -9.95%

CNS(=O)(=O)c1ccccc1C(=N)c1ccccc1
inactive: [1] -0.3% | [2] -8.25% | [3] -27.6% | [4] -4.95% | [5] -45.9% | [6] -31.4%

CCCCOC(=O)C1C(c2ccc(Cl)cc2)NC(c2ccc(Cl)cc2)C(C(=O)OCCCC)S1(=O)=O (stereo not drawn)
inactive: [1] -28.2% | [2] -15.1% | [3] -14.5% | [4] -1.4% | [5] -2.35% | [6] -45.2%

CC(=O)Oc1ccccc1-c1cc2ccccc2oc1=O
inactive: [1] -20.2% | [2] 20.8% | [3] 0.85% | [4] 5.15% | [5] 38.8% | [6] 11.8%

Cc1cc2c(SCc3ccccc3Cl)nc(N)nc2nc1C
inactive: [1] 15.7% | [2] 12.3% | [3] 5.65% | [4] -35% | [5] -12.6% | [6] 31.6%

O=C(O)c1ccnc2c(S(=O)(=O)O)cccc12
inactive: [1] 14.7% | [2] -2.05% | [3] -0.95% | [4] -35.5% | [5] 3.25% | [6] 12.4%

CCCNCC(O)COc1ccc2c3c(c(=O)oc2c1)CCC3 (stereo not drawn)
inactive: [1] 1.15% | [2] 10.8% | [3] -23.9% | [4] -8.25% | [5] -29.8% | [6] -15.8%

Cc1ccc(NC(=O)CC(=O)CC(C)C)cc1C
inactive: [1] -22.2% | [2] -24.8% | [3] -17.4% | [4] 0.75% | [5] -37% | [6] -10.8%

COc1cc(C2C3=C(N=C4SC(C(C)=O)=C(C)N42)c2ccccc2CC3)cc(OC)c1OC (stereo not drawn)
inactive: [1] -30.4% | [2] -48.6% | [3] -22.2% | [4] 3.2% | [5] -35.7% | [6] -17.8%

O=S(=O)(N/N=C/c1ccc(Cl)c(Cl)c1)c1ccccc1
inactive: [1] 18.9% | [2] 13.6% | [3] 9.8% | [4] -28.4% | [5] 13.1% | [6] 32.2%

CC(=O)NC1C(OCc2ccccc2)OC(CO)C(O)C1OCc1ccccc1 (stereo not drawn)
inactive: [1] 27.3% | [2] -18.2% | [3] 15.6% | [4] -24.1% | [5] -2.9% | [6] -11.8%

O=C1OC(C(O)CO)C(C(O)CO)OC1=O (stereo not drawn)
inactive: [1] -9.3% | [2] -15.6% | [3] -39.5% | [4] -7.35% | [5] -12.3% | [6] 1.6%

CC(O)(CCCCCl)c1nc2ccccc2s1 (stereo not drawn)
inactive: [1] 20.9% | [2] -8.05% | [3] 25.4% | [4] -0.8% | [5] 11.9% | [6] 17.1%

Cc1ncc2c(n1)NC(c1ccc([N+](=O)[O-])cc1)NC2 (stereo not drawn)
inactive: [1] 0.45% | [2] -2.9% | [3] -16.6% | [4] -3.7% | [5] 14.7% | [6] -1.7%

CCOC(=O)C1C(C)=CC(=O)CC1CC (stereo not drawn)
inactive: [1] 24.3% | [2] -10.7% | [3] 14.8% | [4] -1.05% | [5] -3.85% | [6] 22.5%

O=C(NNc1ccccc1)NNc1ccccc1 (tested in a mixture with another compound)
inactive: [1] 11.1% | [2] -0.45% | [3] -0.9% | [4] 23.8% | [5] -12.2% | [6] 1.65%

O=C1OC(=O)C2CCC12 (stereo not drawn)
inactive: [1] 14% | [2] -9.5% | [3] 3.5% | [4] 2.5% | [5] 12.5% | [6] 17.6%

COc1ccc(/C(=N\NC(=O)C(N)=O)C(c2ccc(OC)cc2)C2(O)C(=O)Nc3c(Cl)cccc32)cc1 (stereo not drawn)
inactive: [1] -9.45% | [2] -15.4% | [3] -49.5% | [4] 32.5% | [5] 0.3% | [6] -23.1%

Cc1ccc(N=C2SC(c3ccc(C)cc3)(c3ccc(C)cc3)c3ccccc32)cc1
inactive: [1] -35% | [2] 11.2% | [3] -3.9% | [4] -4.75% | [5] -7.15% | [6] -16.1%

CC(C)=CCS(=O)c1ccccc1NC1=CC(=O)CC(C)(C)C1 (stereo not drawn)
inactive: [1] -16.2% | [2] -26.1% | [3] -37.6% | [4] -7.55% | [5] -5.8% | [6] -3.55%

CCN(CC)CCCC(C)=O
inactive: [1] 9.25% | [2] 21.6% | [3] 28.2% | [4] 18.6% | [5] 13% | [6] 3.4%

CC(=O)N1c2cc(N=NN(C)C)ccc2NC(=O)CC1C (stereo not drawn)
inactive: [1] 20% | [2] -3.05% | [3] 9.5% | [4] 0.65% | [5] 4.2% | [6] 34.3%

O=C1C(OC(=O)c2ccccc2)=C(c2ccc(O)cc2)C(=O)C(OC(=O)c2ccccc2)=C1c1ccc(O)cc1
inactive: [1] 24.1% | [2] 0.45% | [3] 5.55% | [4] 9.75% | [5] 17.2% | [6] -44.6%

COc1cc(C)ccc1C(=O)C[n+]1ccc2ccccc2c1
inactive: [1] -41.3% | [2] -1.35% | [3] -25.9% | [4] -56.1% | [5] -1.55% | [6] -2.5%

CCN(CC)CCC1(C(N)=O)Cc2ccccc2N(CC)c2ccccc21 (stereo not drawn)
inactive: [1] 13.6% | [2] 10.6% | [3] 8.7% | [4] -2.6% | [5] 6.4% | [6] 1.85%
